# Compound activity (PubChem)
# Compounds with a hit are over-represented: about 2.1% of the library has one in this group of screens.
# Abeta yeast res: qHTS for compounds that reverse cellular toxicity of Amyloid beta (A-beta) peptide in yeast: Primary Screen | yeast expressing A-beta42, growth rescue, OD600, 48 h; response scale: 0% DMSO, 100% iron-clioquinol control | AID 1347071, 2019 | actives 0.063% (n = 410,000) | Potency, µM (titrated, usually from 46.1 µM), usual class: activators; further: nearly all actives have a fitted effect of over 55% in size
#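 Yeast A-beta toxicity model in growth medium with pinned compounds, 48 h at 30 C; growth read as absorbance at 600 nm. Normalized to FeCl3/clioquinol equimolar mix (positive) and DMSO (negative).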
# aSyn rescue: qHTS of alpha-syn Inhibitors; Yeast expressing alpha-synuclein, growth rescue, BacTiter-Glo, 24 h; Potency, µM (titrated, usually from 46.1 µM), usual class: activators; actives 0.14% (n = 370,000); AID 652106, 2013; further: nearly all actives have a fitted effect of over 65% in size
#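 Galactose-induced alpha-syn yeast (OD600=0.02, raffinose-pregrown) + pinned cpd, 24 hr, 30 deg C; growth by BacTiter-Glo luminescence. Growth restoration scores as activation.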
# FUS suppressor: qHTS for Suppressors of FUS Proteinopathy: Primary screen using FUS-linked yeast assay; actives 0.24% (n = 390,000); Potency, µM (titrated, usually from 76.6 µM), usual class: activators; S. cerevisiae FUS-expressing, growth rescue, OD600, 24 h; further: nearly all actives have a fitted effect of over 55% in size
#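 Steps: raffinose overnight preculture; dilution to OD 0.005 in 2% galactose minimal medium; compound addition (concentration series); 24hr at 30C, 99% humidity; absorbance read at 600 nm.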
# TDP-43 yeast inh: qHTS of TDP-43 Inhibitors; TDP-43 expressing yeast growth rescue, BacTiter-Glo, 24 h; Potency, µM (highest dose often 46.1 µM), most hits filed as activators; actives 1.8% (n = 410,000); AID 652104, 2013; further: nearly all actives have a fitted effect of over 50% in size
#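 Luminescence from BacTiter-Glo reports growth of TDP-43-expressing yeast after 24 hr at 30 deg C with compound. Cells were raffinose-pregrown to mid-log, then seeded in galactose medium at OD600=0.02.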
# Numbers stand for hits; . = inactive; ? = inconclusive; / = no result shown. The call rests on the fitted dose curve; in most records, active means well fitted curve in the direction sought with a large enough effect; inconclusive means small, poorly fitted or top-dose-only effect, or another doubt; inactive means no such curve, though single readings can be large; an effect the other way counts as inactive or inconclusive.
SMILES,Abeta yeast res,aSyn rescue,FUS suppressor,TDP-43 yeast inh
COc1ccccc1NC(=O)Oc1cccc(OC(=O)c2ccccc2)c1,.,.,.,?
Cc1cccc(NC(=O)COC(=O)c2cc(C)n(C3CC3)c2C)c1,.,.,.,35.5µM
COC(=O)C1=C(c2ccc(OC(F)(F)F)cc2)C[C@@H]2CC[C@H]1N2C(=O)NC1CCCCC1,.,.,.,17.8µM
COc1cccc(CNC(=O)c2cc3c(-c4ccccc4F)nn(C)c3s2)c1,.,/,?,?
COc1ccc(C/C(=N\OC(C)=O)c2ccc(OC)cc2)cc1,.,.,.,?
O=S(=O)(c1cccc2ccccc12)N1Cc2ccccc2-n2nncc2C1,.,.,.,20µM
COC(=O)C1=C(c2ccc(F)cc2OCc2ccccc2)C[C@@H]2CC[C@H]1N2C(=O)NCc1ccc(OC)cc1,.,.,.,?
CCCCCCCCN1C(=O)[C@H](CC(=O)N2CCCCC2)C[C@@]2(C(=O)OCC)CCCC=C12,.,?,?,.
Cc1ccc(NC(=O)CN2C(=O)CN=C(c3ccccc3)c3cc(Cl)ccc32)cc1,.,?,?,14.1µM
O=c1c2ccccc2nc(-c2cccs2)n1-c1ccccc1,.,.,.,.
CCn1nc(-c2cccs2)nc2c(=O)n(C)c(=O)nc1-2,.,.,.,.
COC(=O)C1=C(c2ccc(OC(F)(F)F)cc2)C[C@@H]2CC[C@H]1N2C(=O)NC1Cc2ccccc2C1,.,.,?,35.5µM
COC(=O)C1=C(c2ccc(S(C)(=O)=O)cc2)C[C@@H]2CC[C@H]1N2C(=O)NCc1ccc(F)cc1,.,.,.,.
Oc1ccc(Cl)cc1Cc1ccccc1,.,.,.,14µM
CCn1nc(/C=C/c2ccccc2)nc2c(=O)n(C)c(=O)nc1-2,.,.,.,3.16µM
CCOC(=O)[C@]12Cc3ccccc3[C@H]1N(C)C(=O)c1cc(OC)ccc12,.,.,.,35µM
COC(=O)C1=C(c2ccc(OC(F)(F)F)cc2)C[C@@H]2CC[C@H]1N2C(=O)NCc1ccc(F)cc1,.,.,.,12.6µM
Cc1cc(N(C)C)ccc1N=Nc1ccc(N)cc1,.,.,.,12.6µM
COc1ccc(S(=O)(=O)N2Cc3ccccc3-n3nncc3C2)cc1,.,.,.,.
C#CC1(O)C=CC2C3CCC4=CC(=O)CCC4C3CCC21CC (configuration not stated),.,.,.,14.1µM
Nc1ccc2c(c1)Cc1ccccc1-2,.,.,.,.
COc1cc2nc(N3CCCN(C)CC3)nc(N(C)C3CCN(C)CC3)c2cc1OC,/,.,/,/
O=C(COc1ccc(Cl)cc1)N1CCN(Cc2ccccc2)CC1,.,.,.,.
O=C(CN1C(=O)CN=C(c2ccccc2)c2ccccc21)Nc1cccc(C(F)(F)F)c1,.,/,?,35.5µM
O=S(=O)(c1ccc(Cl)cc1)N1Cc2cc(Br)ccc2-n2nncc2C1,.,.,.,20µM
SMILES,Abeta yeast res,aSyn rescue,FUS suppressor,TDP-43 yeast inh
CCCc1cc(N2CCN(c3ccc(OC)cc3)CC2)n2cnnc2n1,.,/,.,?
COc1ccccc1N1CCN(C(=O)c2cc3c(-c4ccccc4F)nn(C)c3s2)CC1,.,/,18µM,16µM
CCOC(=O)[C@]12Cc3c(cc(OC)c(OC)c3OC)[C@H]1N(C)C(=O)c1cc(OC)ccc12,.,.,.,18µM
Clc1ccccc1CN1CCN(c2ccccc2)CC1,.,.,.,.
COC(=O)C1=C(c2ccccc2OCc2ccccc2)C[C@@H]2CC[C@H]1N2C(=O)NCc1ccc([N+](=O)[O-])cc1,.,.,28µM,.
Cc1cccc(Cn2cc(C=O)c3ccccc32)c1,.,.,.,14.1µM
O=C(Nc1ccc2nc(SCC(=O)N3CCCc4ccccc43)sc2c1)c1ccccc1F,.,/,.,?
COC(=O)C1=C(c2ccccc2OCc2ccccc2)C[C@@H]2CC[C@H]1N2C(=O)NCc1ccc(N(C)C)cc1,.,.,.,.
O=S(=O)(c1ccccc1C(F)(F)F)N1CCN(c2ncnc3sccc23)CC1,.,.,.,13µM
Cc1cccc(-n2c(-c3cccs3)nc3ccccc3c2=O)c1,.,.,.,20µM
COC(=O)C1=C(c2ccc3ccccc3c2)C[C@@H]2CC[C@H]1N2C(=O)N1CCC(C)CC1,.,.,.,25.1µM
